This excerpt belongs to a sample that is enriched for hits.
LmPK inhibitor: blocks Leishmania mexicana pyruvate kinase activity. actives 0.37% (n = 290,000). purified LmPK, Kinase-Glo ATP luminescence, 1 h. Q27686. Potency, µM (highest dose often 57.5 µM), for the others: top-dose activity change, negative = inhibition, most hits filed as inhibitors. AID 1721; note: potency is the fitted concentration of half-maximal effect; % is set by controls: 0 for no effect and ±100 for the full control effect
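Purified LmPK (0.1 nM) with 0.5 mM PEP and 0.1 mM ADP in imidazole buffer pH 7.2 with MgCl2/KCl, 1 h at room temperature. ATP formed was read by luciferase luminescence and normalized to no-enzyme and uninhibited controls.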
TbPYK inhibitor: T. brucei pyruvate kinase inhibition; actives 0.12% (n = 410,000); TbPYK enzyme, Kinase-Glo Plus ATP luminescence, 45 min; AID 624173; Q57TT1; Potency, µM (doses to about 76.8 µM), for inactives: at the highest dose activity, negative = inhibition, actives largely listed as inhibitors; note: potency is the fitted concentration of half-maximal effect; % is set by controls: 0 for no effect and ±100 for the full control effect; nearly all actives have a fitted effect of over 50% in size
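Assay buffer: 50 mM TEA pH 7.2, 100 mM KCl, 10 mM MgCl2, 0.05% BSA, 0.01% Tween-20. Pyruvate kinase from T. brucei plus substrate met compound, then ADP (130 uM final). Luminescence was read post 45 min RT.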
Cycloheximide cs: counter-screen for Shiga toxin inhibitors: cycloheximide protein synthesis inhibition. cell reporter, cycloheximide protein synthesis inhibition counterscreen. max response, %. actives 12% (n = 300,000). AID 2314; in the data active = max response mostly above about 13%, no sharp cut-off; inactive = mostly below about 14%; note: read at 38.3 µM for the half of the compounds with a filed dose; 0% is about no effect
RE007 growth inh: less growth of the S. pombe RE007 Vpr strain | actives 0.21% (n = 360,000) | S. pombe RE007 Vpr strain, BacTiter-Glo ATP luminescence, 24 h | AID 651644 | Potency, µM (top dose mostly 92.2 µM), inactives show top-dose activity change, negative = less growth, actives largely listed as inhibitors; active = well fitted falling curve with a large enough effect; inconclusive = small, poorly fitted or top-dose-only effect; inactive = no such curve, though single readings can be large or run the other way; note: potency is the fitted concentration of half-maximal effect; % is set by controls: 0 for no effect and ±100 for the full control effect; nearly all actives have a fitted effect of over 50% in size
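Fission yeast RE007 carrying one integrated HIV-1 vpr copy, seeded at OD 0.01 in PMG+AL medium with 23 nL pinned compound. Grown 24 h at 30 degrees; viability read by BacTiter-Glo luminescence after 5 min.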
Giardia FBPA inh: blocks Giardia fructose-bisphosphate aldolase activity; A8B2U2; purified Giardia FBPA; Potency, µM (highest dose often 59.6 µM), for inactives: at the highest dose activity, negative = inhibition, hits mostly inhibitors; actives 0.71% (n = 290,000); AID 2451; note: potency is the fitted concentration of half-maximal effect; % is set by controls: 0 for no effect and ±100 for the full control effect; nearly all actives have a fitted effect of over 55% in size
Target sequence (A8B2U2 whole entry, looked up): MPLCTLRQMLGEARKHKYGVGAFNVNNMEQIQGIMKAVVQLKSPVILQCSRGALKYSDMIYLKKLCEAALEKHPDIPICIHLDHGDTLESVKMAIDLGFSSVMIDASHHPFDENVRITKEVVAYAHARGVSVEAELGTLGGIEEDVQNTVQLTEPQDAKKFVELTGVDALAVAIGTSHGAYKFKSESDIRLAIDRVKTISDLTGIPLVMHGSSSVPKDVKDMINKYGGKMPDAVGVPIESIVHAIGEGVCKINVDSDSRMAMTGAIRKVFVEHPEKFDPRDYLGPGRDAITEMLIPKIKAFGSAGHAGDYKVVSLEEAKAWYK
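40 nM FBPA preincubated 10 min at RT with compound (up to 57.5 uM final), then substrate plus GAPDH/TPI/NAD/arsenate coupling and diaphorase/resazurin added. Fluorescence read after 20 min at RT, 525/598 nm.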
Shiga toxin inh: inhibitors of Shiga toxin in Vero cells; Vero cells, Shiga toxin protein synthesis inhibition reporter; inhibition, % at 38.7 µM; actives 9.2% (n = 290,000); AID 2315; in the data active = inhibition mostly above about 28%, no sharp cut-off; inactive = mostly below about 43%; note: 0% is about no effect
An asterisk follows results filed as active; ? = inconclusive; · = not tested or not shown; [ ] = another dose, or the depositor's remark. Unless noted, calls come from the whole dose curve; as a rule, active = well fitted curve in the direction sought with a large enough effect; inconclusive = small, poorly fitted or top-dose-only effect, or another doubt; inactive = no such curve, though single readings can be large; an effect the other way counts as inactive or inconclusive.

SMILES	LmPK inhibitor	TbPYK inhibitor	Cycloheximide cs	RE007 growth inh	Giardia FBPA inh	Shiga toxin inh
Cc1c(C)c2c(OCC(=O)NCc3ccco3)cc3c(c2oc1=O)CCC(C)(C)O3	1.4%	9.7%	0.9	8.2%	-2.1%	-2.2
O=C(Nc1ccc(N2CCOCC2)cc1)NC1CCCCC1	-5.2%	-0.7%	17.9*	15.7%	-6.0%	67.4*
Cc1[nH]c(=O)[nH]c(=O)c1/C=N/NC(=O)CCNC(=O)OC(C)(C)C	-7.9%	2.5%	17.6*	3.3%	-12.5%	-6.2
O=C1C(=O)N(c2ccccn2)C(c2ccc(F)cc2)/C1=C(/O)c1ccc(Br)cc1 (centres undefined)	-0.9%	12.4%	-3.8	-13.9%	-4.1%	·
COc1cc2c(C(=O)N3CCN(C)CC3)c(C)oc2cc1Br	-1.6%	6.9%	2.0	-1.2%	-5.0%	26.7
Cc1cc(O)c(C(=O)/C=C/c2ccccc2)c(=O)o1	-3.4%	1.5%	13.5	-4.8%	-9.3%	44.0*
COc1ccc(CCNC(=O)CSc2nnc(-c3ccccc3)c3ccccc23)cc1OC	-3.1%	4.8%	-0.7	-0.9%	-0.6%	-15.5
O=C(CN1C(=O)CCC1=O)Nc1nc2c(F)cc(F)cc2s1	·	1.8%	·	14.5%	·	·
Cc1cc(C(=O)N/N=C/C=C/c2ccccc2)n[nH]1	4.0%	0.0%	6.7	-1.7%	-5.0%	36.3
COc1ccc(/C=N/NC(=O)c2ccc(Br)cc2)c(OC)c1	6.8%	-4.2%	23.4*	?	-6.2%	46.8
CCOC1CCCC(n2cnc3c(=S)nc[nH]c32)O1 (centres undefined)	·	-15.5%	·	8.5%	·	·
O=C(Cc1c[nH]c2ccccc12)NCc1ccco1	-1.6%	-2.9%	1.7	5.6%	-1.7%	-12.5
OC[C@H]1O[C@@H](Oc2cc(O)cc(/C=C/c3ccc(O)cc3)c2)[C@H](O)[C@@H](O)[C@@H]1O	0.9%	·	27.5*	·	-3.6%	95.0*
CC(C)c1ccccc1NC(=O)Cn1c(/C=C/c2ccccc2)nc2ccccc21	-8.4%	-0.3%	36.2*	11.6%	1.3%	53.2*
Cc1cccc(C)c1NC(=O)c1cc(S(N)(=O)=O)c(Cl)cc1O	·	-3.9%	·	·	·	·
CCCCNC(=O)CCCn1c(=O)c2ccccc2n(Cc2ccc(Cl)cc2)c1=O	·	16.6%	·	·	·	·
N#Cc1nc(-c2ccc(Cl)cc2)oc1NCCc1ccccn1	7.1%	-22.9%	12.2*	14.1%	5.2%	35.0*
CC(C)(C)c1cc(NCc2ccccn2)n2ncc(-c3ccccc3)c2n1	-2.2%	2.2%	51.1*	-0.7%	-3.8%	96.8*
COc1ccc(OC)c(CN2CCC(C(=O)N(C)CCc3ccc(OC)c(OC)c3)CC2)c1	-9.0%	6.9%	7.4	11.5%	?	12.7
CCCCCn1c(=N)c(S(=O)(=O)c2ccccc2)cc2c(=O)n3ccccc3nc21	·	5.6%	·	·	·	·
O=C(Nc1cccc([N+](=O)[O-])c1)c1cc2ccccc2cc1O	6.3%	6.2%	48.7*	-14.4%	-25.2%	108.5*
O=C(N/N=C/c1ccc2c(c1)OCO2)c1cccs1	?	-18.9%	55.7*	-15.9%	-3.0%	67.9*
CCC(C(=O)Nc1ccccc1C(=O)OC)n1nc(C)c2c(C)n(-c3ccc(C)cc3)nc2c1=O (centres undefined)	·	-4.7%	·	·	·	·
COc1cc(/C=C/C(=O)O)cc(S(=O)(=O)N2CCCc3ccccc32)c1OC	4.1%	-15.9%	12.4*	-5.6%	-14.4%	12.5
CC(C)(C)C(=O)O/N=C(\N)c1ccc(Br)cc1	-9.7%	-4.5%	1.3	12.9%	1.4%	17.8
SMILES	LmPK inhibitor	TbPYK inhibitor	Cycloheximide cs	RE007 growth inh	Giardia FBPA inh	Shiga toxin inh
CCOC(=O)c1[nH]c(C)c(C(=O)NCc2ccccc2Cl)c1C	·	9.3%	·	·	·	·
CCOc1ccccc1CNC(=O)c1ccc2c(c1)N(Cc1ccc(C)cc1)CCS2	·	-3.4%	·	·	·	·
Cc1ccc(COc2ccsc2-c2n[nH]c(=S)n2C)cc1	-19.1%	·	-2.7	0.4%[3.69 µM]	-2.1%	-11.8
CC(=O)c1sc(NC(=O)COc2ccc(Cl)cc2Cl)nc1C	0.4%	-2.2%	8.4	10.4%	5.4%	5.0
Cn1c(C(=O)NCc2cccs2)cc2oc3ccccc3c21	-0.3%	1.2%	62.5*	-6.6%	13.9%	81.6*
Cc1cccc(CC(=O)NC2CCN(C)CC2)c1	-0.8%	0.0%	3.2	7.2%	-11.2%	·
COc1ccc(NC(=O)N2CCOc3ccc(Cl)cc32)cc1	·	0.9%	·	·	·	·
O=C(CN1CCCCCC1)Nc1ccccc1[N+](=O)[O-]	4.8%	2.0%	-2.5	-10.1%	8.8%	·
Cc1coc(C)c1C(=O)Nc1ccc2ccccc2c1	-1.7%	7.2%	63.8*	-4.6%	1.6%	90.1*
Cc1sc(NC(=O)c2ccc(Br)s2)c(C(N)=O)c1C	2.4%	10.1%	50.6*	-25.6%	-0.2%	68.9*
Cc1cccc(Cn2nc(C)n3c(cc4cc(C)ccc43)c2=O)c1	·	5.9%	·	·	·	·
CCCC1CC(=O)OC1(C)C(=O)CSc1n[nH]c(-c2ccccc2)n1 (centres undefined)	2.0%	·	21.5	·	-15.4%	65.6*
COc1ccc(OC)c(/C=C/C(=O)c2ccc3c(c2)OCCO3)c1	-9.2%	-3.7%	25.2*	4.7%	-4.2%	26.2*
CCc1ccccc1NC(=O)NC1CCCCC1	-11.4%	9.6%	14.2*	-20.0%	34.1%	12.7
O=C(O)c1ccc(-c2ccc(-c3ccccc3)cc2)s1	-1.7%	·	23.0*	·	11.1%	37.2
O=C(OCn1ncc(Br)c(Br)c1=O)c1ccccc1Cl	-2.8%	-25.1%	12.5	6.31µM*	0.1%	-23.6
COc1ccccc1NC(=O)CC(c1cc(OC)c(OC)c(OC)c1)N1Cc2ccccc2C1=O (centres undefined)	·	-6.6%	·	·	·	·
CSc1ccccc1C(=O)NCCOc1ccccc1C	0.8%	-1.5%	-1.4	7.7%	0.1%	1.8
CCCCC(=O)Nc1nnc(SCC(=O)Nc2ccc(OC)cc2)s1	1.8%	-0.6%	41.1*	1.4%	1.6%	93.1*
Cc1ccc(OCC(=O)Nc2ccc(S(=O)(=O)Nc3cc(C)nc(C)n3)cc2)c(Br)c1	·	-5.0%	·	·	·	·
COc1ccc2cc(-c3ccccc3)ncc2c1	-18.5%	-15.4%	42.2*	-10.5%	-5.7%	84.6*
Nc1c(C(=O)OCC2CCCO2)c2nc3ccccc3nc2n1-c1ccc2c(c1)OCCO2 (centres undefined)	1.4%	-7.3%	34.9*	2.1%	?	60.2*
Cc1cc(C)n(C(C)CC(=O)NCc2ccc(N(C)C)cc2)n1 (centres undefined)	·	2.0%	·	·	·	·
Cc1ccc(-c2nc(C#N)c(NCCc3ccccn3)o2)cc1	4.9%	-4.9%	16.5*	3.5%	-4.6%	36.0

Compound activity from PubChem BioAssay.
